This note sets out measurements from PubChem BioAssay (Tox21).

Each structure is given as a SMILES string. Values without a mark were called inactive. Records with an inconclusive call do not appear. Active and inactive are the calls of the source. Unless noted, calls follow the shape of the full dose curve.

Assay [1] in a line: Nuclear factor erythroid 2-related factor 2/antioxidant responsive element (Nrf2/ARE) small molecule agonists: luciferase reporter gene qHTS assay in human keratinocytes (AID 1919969). Also: nearly all actives have a fitted effect of over 35% in size. Also: potency is read from the fitted curve at half-maximal effect. On the technique in general: In a reporter assay the amount or activity of a reporter protein is the signal.
Assay [2] deals with KiSS-1 receptor (Homo sapiens) (UniProt Q969F8). The experiment in a line: Human kisspeptin (KISS1R) small molecule agonists, calcium flux assay in KISS1R-HEK293 cells (AID 1920064; active = well fitted activation curve with a large enough effect in the repeat runs; also: % is scaled to controls: 0 for no effect and ±100 for the full control effect). An outline of the steps:
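Cell line: HEK293, stable human KISS1R. Dye loading 1 h at 37 C after 18 h culture. Read: kinetic fluorescence, 480/540 nm, 3 min at 1 s intervals.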
(In general: A change in cytosolic calcium serves as a functional read-out for many receptors and channels.)

Assay [3] can be described thus: G protein-coupled receptor (GPCR) small molecule agonists, calcium flux assay: HEK293 wild type cell line counter screen (AID 1920065). Also: potency is read from the fitted curve at half-maximal effect. The procedure, abridged:
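Tox21 10K compounds, 15 concentrations each in triplicate, pin-transferred in DMSO onto dye-loaded cells; kinetic read at 480/540 nm for 3 min, 1 s intervals.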

Assay [4] can be described thus: p53 small molecule agonists, cell-based qHTS assay with human liver microsomes (AID 1963577). Also: % is scaled to controls: 0 for no effect and ±100 for the full control effect. An outline of the steps:
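Cells carrying a p53-responsive bla reporter were rested 5 h (37 C, 5% CO2) before compound transfer. Human liver microsomes plus NADPH, 0.5 mg/mL final apiece, supplied metabolism during the 16 h 37 C exposure.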
A general note: In qHTS, concentration-response curves come from the screen itself.

Assay [5] is described as follows: p53 small molecule agonists, cell-based qHTS assay with rat liver microsomes (AID 1963578). Also: % is scaled to controls: 0 for no effect and ±100 for the full control effect. An outline of the steps:
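Fluorescence from a beta-lactamase reporter under a p53 response element was measured after cells had been incubated 16 h at 37 C with test compound and rat liver microsomes plus NADPH (0.5 mg/mL final each).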

Assay [6] is described as follows: p53 small molecule agonists, cell-based qHTS assay with human liver microsomes: qHTS cell viability counter screen (AID 1963579). Also: nearly all actives have a fitted effect of over 45% in size. Also: potency is read from the fitted curve at half-maximal effect. The procedure, abridged: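 Seed p53RE-bla cells at 4,000 per well; incubate 5 h at 37 C; add compound, human liver microsomes and NADPH; incubate 16 h at 37 C; add CellTiter-Glo; after 30 min at room temperature, read luminescence.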

A short description of assay [7]: p53 small molecule agonists, cell-based qHTS assay with rat liver microsomes: qHTS cell viability counter screen (AID 1963580). Also: % is scaled to controls: 0 for no effect and ±100 for the full control effect; nearly all actives have a fitted effect of over 45% in size. The procedure, abridged: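 After the beta-lactamase ratio was read, CellTiter-Glo was added to the same wells and luminescence measured at 30 min; cells had been treated 16 h at 37 C with compounds, rat liver microsomes and NADPH (0.5 mg/mL final each).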

Assay [8] can be described thus: p53 small molecule agonists, cell-based qHTS assay: qHTS cell viability counter screen (AID 1963581). Also: nearly all actives have a fitted effect of over 45% in size. Also: potency is read from the fitted curve at half-maximal effect. The procedure, abridged:
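ATP content measured by luminescence in HCT-116 p53RE-bla cells treated 16 h at 37 C, same wells as the reporter screen.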

The target of assay [9] is 5-hydroxytryptamine receptor 2A (Homo sapiens) (UniProt P28223). Nature of the assay: 5-hydroxytryptamine receptor 2A (HTR2A) small molecule antagonists, cell-based qHTS assay (AID 1963586). Also: nearly all actives have a fitted effect of over 45% in size. Also: potency is read from the fitted curve at half-maximal effect. The procedure, abridged:
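CHO cells stably expressing human HTR2A were plated for 18 h at 37 C, then loaded with calcium dye for 1 h. Compounds were preincubated 5 min at room temperature before DOI (4 nM solution) was added. Kinetic fluorescence was read for 3 min.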

For assay [10] the target is unchanged. The experiment in a line: 5-hydroxytryptamine receptor 2A (HTR2A) small molecule agonists, cell-based qHTS assay (AID 1963587). Also: nearly all actives have a fitted effect of over 30% in size. Also: potency is read from the fitted curve at half-maximal effect. An outline of the steps: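 CHO cells stably expressing human HTR2A, plated 18 h, loaded with calcium dye 1 h at 37 C. Agonist mode: compounds added and intracellular calcium fluorescence recorded kinetically for 2 min at 1 sec intervals.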

The target of assay [11] is Muscarinic acetylcholine receptor M1 (Homo sapiens) (UniProt P11229). The experiment in a line: Cholinergic receptor muscarinic 1 (CHRM1) small molecule antagonists, cell-based qHTS assay (AID 1963588). Also: nearly all actives have a fitted effect of over 40% in size. Also: potency is read from the fitted curve at half-maximal effect. The procedure, abridged: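 Compounds were tested at 15 concentrations in three independent runs. Dye-loaded CHRM1-CHO cells were exposed 5 min at room temperature before stimulation by acetylcholine added at 50nM. Intracellular calcium was read kinetically on FDSS for 3 min.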
Sequence of Muscarinic acetylcholine receptor M1 (Homo sapiens) (P11229 whole entry, looked up): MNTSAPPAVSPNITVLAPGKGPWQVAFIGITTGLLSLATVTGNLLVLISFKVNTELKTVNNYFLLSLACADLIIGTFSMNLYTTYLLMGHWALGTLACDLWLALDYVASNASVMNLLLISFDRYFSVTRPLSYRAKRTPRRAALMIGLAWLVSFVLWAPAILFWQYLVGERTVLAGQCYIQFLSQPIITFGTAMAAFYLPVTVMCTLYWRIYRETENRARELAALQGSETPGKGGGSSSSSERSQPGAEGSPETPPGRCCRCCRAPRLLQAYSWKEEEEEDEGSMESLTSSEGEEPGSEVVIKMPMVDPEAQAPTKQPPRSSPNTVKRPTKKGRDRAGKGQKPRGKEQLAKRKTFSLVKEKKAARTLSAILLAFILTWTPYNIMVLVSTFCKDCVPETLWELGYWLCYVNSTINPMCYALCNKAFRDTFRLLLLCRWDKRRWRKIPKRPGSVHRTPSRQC

The target is the same in assay [12]. The experiment in a line: Cholinergic receptor muscarinic 1 (CHRM1) small molecule agonists, cell-based qHTS assay (AID 1963589). Also: % is scaled to controls: 0 for no effect and ±100 for the full control effect; nearly all actives have a fitted effect of over 35% in size. The procedure, abridged: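 Homogeneous fluorescence calcium flux, agonist mode. Human M1-expressing CHO cells; compound dosed at 15 concentrations, three independent runs; signal sampled every 1 sec.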
In assay [13] the target is Beta-2 adrenergic receptor (Homo sapiens) (UniProt P07550). Nature of the assay: Adrenergic beta2 receptor (ADRB2) small molecule antagonists, cell-based qHTS assay (AID 1963592). Also: nearly all actives have a fitted effect of over 50% in size. Also: potency is read from the fitted curve at half-maximal effect. An outline of the steps: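 Assay format: CHO-ADRB2 cells, 18-20hr seeding at 37C/5% CO2, then compound plus 1nM isoproterenol agonist mix for 0.5hr RT. Homogeneous time-resolved fluorescence cAMP detection after 1hr, expressed as 665/615 nm ratio.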
Sequence of Beta-2 adrenergic receptor (Homo sapiens) (P07550 whole entry, looked up): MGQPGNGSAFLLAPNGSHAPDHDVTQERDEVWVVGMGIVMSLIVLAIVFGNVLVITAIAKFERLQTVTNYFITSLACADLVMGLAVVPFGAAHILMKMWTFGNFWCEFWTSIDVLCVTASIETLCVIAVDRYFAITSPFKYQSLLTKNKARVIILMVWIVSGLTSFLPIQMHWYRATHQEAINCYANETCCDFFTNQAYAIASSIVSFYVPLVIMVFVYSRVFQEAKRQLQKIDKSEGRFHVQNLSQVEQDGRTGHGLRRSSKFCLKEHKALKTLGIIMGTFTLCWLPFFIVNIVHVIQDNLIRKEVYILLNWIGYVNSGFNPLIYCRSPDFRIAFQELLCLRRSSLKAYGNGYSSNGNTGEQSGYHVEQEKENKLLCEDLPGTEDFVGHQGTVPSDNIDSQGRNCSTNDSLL

Assay [14] has the same target. The experiment in a line: Adrenergic beta2 receptor (ADRB2) small molecule agonists, cell-based qHTS assay (AID 1963593).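 Also: CHO cells stably overexpressing human ADRB2; % is scaled to controls: 0 for no effect and ±100 for the full control effect.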 The procedure, abridged:
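CHO cells stably over-expressing ADRB2 were plated overnight at 37C, then dosed with compounds plus a stimulation mix containing 100uM IBMX and 25uM Ro-20-1724 for 0.5hr at room temperature. cAMP was measured by HTRF competition, 1hr.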

The target in assay [15] is D(2) dopamine receptor (Homo sapiens) (UniProt P14416). The experiment in a line: Dopamine D2 receptor (DRD2) small molecule antagonists, cell-based qHTS assay (AID 1963595; active = well fitted inhibition curve with a large enough effect in the signal ratio in the repeat runs, with a control signal flat; the % refers to the signal ratio; also: % is scaled to controls: 0 for no effect and ±100 for the full control effect). An outline of the steps: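 Antagonist mode in DRD2-HEK293 cells: after compound addition with 0.1 mM Ro20-1724, cells received quinpirole (12 nM) and NKH477 (200 nM) for 30 min at room temperature; HTRF cAMP read after 1 h detection.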
Sequence of D(2) dopamine receptor (Homo sapiens) (P14416 whole entry, looked up): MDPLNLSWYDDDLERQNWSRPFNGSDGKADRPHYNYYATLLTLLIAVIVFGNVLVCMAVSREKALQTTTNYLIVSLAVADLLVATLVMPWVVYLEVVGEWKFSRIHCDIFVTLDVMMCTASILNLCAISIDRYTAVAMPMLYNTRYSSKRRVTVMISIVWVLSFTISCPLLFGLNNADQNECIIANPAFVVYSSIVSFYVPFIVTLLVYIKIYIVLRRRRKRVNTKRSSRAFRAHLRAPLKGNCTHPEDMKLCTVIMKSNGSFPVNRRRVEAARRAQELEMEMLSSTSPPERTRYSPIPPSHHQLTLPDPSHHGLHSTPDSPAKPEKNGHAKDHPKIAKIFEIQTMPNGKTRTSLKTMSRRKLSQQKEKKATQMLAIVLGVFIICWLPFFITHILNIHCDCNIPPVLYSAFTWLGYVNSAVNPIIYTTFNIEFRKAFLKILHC

The target in assay [16] is Gonadotropin-releasing hormone receptor (Homo sapiens) (UniProt P30968). The experiment in a line: Human gonadotropin-releasing hormone receptor (GnRHR) small molecule agonists, calcium flux assay in GnRHR-HEK293 cells (AID 1920063). Also: nearly all actives have a fitted effect of over 35% in size. Also: potency is read from the fitted curve at half-maximal effect. An outline of the steps:
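Compounds dissolved in DMSO are pin-transferred onto dye-loaded GnRHR-HEK293 cells, which were seeded 18 h before at 37 C/5% CO2. Calcium signal is read as fluorescence intensity at 1 s intervals for 3 min.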

A short description of assay [17]: p53 small molecule agonists, cell-based qHTS assay (AID 1963582; active = well fitted activation curve with a large enough effect in the signal ratio in the repeat runs, not every such curve was filed as active; the % refers to the signal ratio; also: % is scaled to controls: 0 for no effect and ±100 for the full control effect). An outline of the steps: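 16 h compound exposure (37 C) of p53 response element–bla cells, preceded by 5 h recovery at 37 C/5% CO2; read-out via LiveBLAzer B/G FRET substrate, 2 h RT, fluorescence intensity.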
Assay [18] addresses D(2) dopamine receptor (Homo sapiens) (UniProt P14416). Nature of the assay: Dopamine D2 receptor (DRD2) small molecule agonists, cell-based qHTS assay (AID 1963594). Also: % is scaled to controls: 0 for no effect and ±100 for the full control effect; nearly all actives have a fitted effect of over 35% in size. The procedure, abridged:
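HEK293 cells stably expressing human DRD2, pre-treated with PDE inhibitor Ro20-1724 (0.1 mM final) and compound 10 min at room temperature, then stimulated with NKH477 (200nM […]) for 30 min. cAMP read by HTRF (665/620 nm).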

Assay [19] can be described thus: cAMP Responsive Elements (CRE) small molecule agonists, cell-based qHTS assay (AID 1963590). Also: % is scaled to controls: 0 for no effect and ±100 for the full control effect. An outline of the steps: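 HEK 293T cells stably bearing CRE-bla were plated at 2,000 cells per well and rested 18 h. Compounds, positive controls or DMSO were added for 3 h at 37 C. LiveBLAzer B/G substrate was then loaded for 2 h at room temperature.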
A short description of assay [20]: cAMP Responsive Elements (CRE) small molecule antagonists, cell-based qHTS assay (AID 1963591; active = well fitted inhibition curve with a large enough effect in the signal ratio in the repeat runs, not every such curve was filed as active; the % refers to the signal ratio; also: potency is read from the fitted curve at half-maximal effect). An outline of the steps:
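First, CRE-bla HEK293T cells settled 18 h at 37 C. Next, compound and 0.25 uM final NKH477 were applied for 3 h. Last, LiveBLAzer B/G substrate was loaded for 2 h at room temperature.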

Sequence of Gonadotropin-releasing hormone receptor (Homo sapiens) (P30968 whole entry, looked up): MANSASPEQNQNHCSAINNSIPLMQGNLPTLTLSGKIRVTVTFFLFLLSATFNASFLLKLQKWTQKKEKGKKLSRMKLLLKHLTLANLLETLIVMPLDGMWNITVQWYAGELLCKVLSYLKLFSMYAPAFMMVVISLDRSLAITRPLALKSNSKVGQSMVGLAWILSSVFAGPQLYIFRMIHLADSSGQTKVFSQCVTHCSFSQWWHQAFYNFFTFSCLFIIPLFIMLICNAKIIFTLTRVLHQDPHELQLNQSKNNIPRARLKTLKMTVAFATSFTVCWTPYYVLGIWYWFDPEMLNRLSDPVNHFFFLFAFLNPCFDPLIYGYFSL
Sequence of 5-hydroxytryptamine receptor 2A (Homo sapiens) (P28223 whole entry, looked up): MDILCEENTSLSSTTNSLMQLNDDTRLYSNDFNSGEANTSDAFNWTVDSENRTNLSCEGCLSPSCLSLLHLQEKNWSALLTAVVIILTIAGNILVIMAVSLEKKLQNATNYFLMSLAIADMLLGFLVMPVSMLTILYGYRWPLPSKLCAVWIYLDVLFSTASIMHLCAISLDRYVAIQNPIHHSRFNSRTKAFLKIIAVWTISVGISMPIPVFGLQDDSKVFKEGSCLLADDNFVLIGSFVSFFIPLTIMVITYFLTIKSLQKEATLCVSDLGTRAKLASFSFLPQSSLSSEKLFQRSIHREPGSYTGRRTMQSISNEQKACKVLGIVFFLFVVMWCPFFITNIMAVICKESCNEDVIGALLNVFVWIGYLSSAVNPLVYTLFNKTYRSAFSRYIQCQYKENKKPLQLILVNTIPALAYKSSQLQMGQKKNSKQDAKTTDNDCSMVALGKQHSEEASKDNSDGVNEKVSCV
Sequence of KiSS-1 receptor (Homo sapiens) (Q969F8 whole entry, looked up): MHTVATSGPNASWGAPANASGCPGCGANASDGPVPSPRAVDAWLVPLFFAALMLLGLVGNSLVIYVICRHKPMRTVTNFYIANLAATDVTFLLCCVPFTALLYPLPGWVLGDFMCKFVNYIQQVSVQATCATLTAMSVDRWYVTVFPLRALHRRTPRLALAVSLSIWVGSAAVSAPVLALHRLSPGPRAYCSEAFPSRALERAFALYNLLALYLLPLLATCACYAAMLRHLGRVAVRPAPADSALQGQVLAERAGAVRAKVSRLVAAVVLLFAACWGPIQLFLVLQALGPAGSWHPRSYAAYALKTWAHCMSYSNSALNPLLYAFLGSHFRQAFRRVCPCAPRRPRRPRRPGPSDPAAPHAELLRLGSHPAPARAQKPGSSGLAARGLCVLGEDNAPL

In the case of `CCCN(CCc1cccs1)[C@H]1CCc2c(O)cccc2C1`, the Potency entry in [1], in assay [2], in [3], in [4], in [5] and in assay [6] was “inactive” throughout. Besides, the Potency entry in [7], in assay [8], in [12], in assay [13], in assay [14] and in assay [15] was “inactive” in each case. Moreover, the Potency in assay [9] was 0.365 µM (active); in assay [10] it was 0.12 µM (active); in assay [11], 10.3 µM (active).
As for `CC1C2CC(CC2C2CCCC(O)C2)C1(C)C` (stereo unspecified), the Potency entry in assay [1], in assay [16], in [4], in assay [5], in assay [6] and in assay [8] was “inactive” throughout. The Potency result in assay [17], in assay [9], in assay [10], in assay [11], in assay [12] and in assay [13] was “inactive” each time. Also, the Potency entry in [14], in assay [18] and in assay [15] was “inactive” throughout.
Regarding `O=C(Nc1ccccc1)c1cc(Cl)ccc1O`, the Potency was 13.7 µM (active) in assay [1], 12.3 µM (active) in assay [3], 40.8 µM (active) in [8] and 61.1 µM (active) in [13]. For the same molecule, the Potency entry in assay [16], in assay [4], in [5], in [9], in [10] and in assay [11] was “inactive” in each case. Further, the Potency result in [12], in assay [18] and in [15] was “inactive” throughout.
As to `Nc1ccc2c(c1)CN1C(=O)c3ccccc3C1=N2`, the Potency is 0.13 µM (active) in assay [1], 6.57 µM (active) in [16] and 10.4 µM (active) in assay [10]. For the same molecule, the activation in [4] was 5.53% [at 13.5 µM]; in [14], 25.8% [at 19 µM]. For the same molecule, the activity change, negative = cytotoxicity in assay [6] is -28.3% [at 13.5 µM]; in assay [7], -20.3% [at 13.5 µM]. The activity, negative = inhibition in [11] is 0.434% [at 12.6 µM]. Also, the activity change, negative = inhibition in assay [13] was -18.2% [at 19 µM]; in assay [15], -0.331% [at 18.9 µM].
Turning to `CCN(CC)CCNc1ccc(CO)c2sc3ccccc3c(=O)c12`, the Potency was 11.9 µM (active) in assay [1], 26.6 µM (active) in [20] and 16.8 µM (active) in assay [13]. The Potency entry in assay [16], in assay [3], in assay [5], in assay [6], in assay [7] and in assay [19] was “inactive” in each case. Further, the Potency result in [15] is “inactive”.
In the case of `CNC(=S)NC`, the Potency entry in assay [1], in assay [16], in assay [4], in assay [5], in assay [6] and in assay [7] was “inactive” each time. The Potency entry in assay [9], in assay [10], in assay [11], in [12], in assay [13] and in assay [14] was “inactive” each time. Besides, the Potency result in assay [18] and in assay [15] was “inactive” each time.
For `CCCCCCCC/C=C\CCCCCCCC(=O)N(C)CC(=O)O`, in assay [1], the Potency was 54.5 µM (active). Further, the Potency entry in assay [16], in [3], in [4], in [5], in [7] and in assay [17] was “inactive” throughout. Further, the Potency entry in assay [9], in assay [11], in [12], in [13], in [14] and in assay [18] was “inactive” throughout. The Potency entry in assay [15] is “inactive”.
As for `CCCCCCCCCCCCCCCCCC[N+](C)(C)Cc1ccccc1`, the Potency entry in [1], in assay [2], in assay [3], in assay [4], in [5] and in assay [9] was “inactive” in each case. The Potency entry in assay [12] and in assay [18] was “inactive” throughout. For the same molecule, the Potency was 46.2 µM (active) in assay [6], 20.6 µM (active) in assay [8], 0.19 µM (active) in assay [11] and 61.7 µM (active) in [13].
For `CCOC(=O)COc1ccc2c(C)c(CCN(CC)CC)c(=O)oc2c1Cl`, the Potency result in assay [1], in assay [16], in [3], in assay [5], in assay [6] and in [7] was “inactive” in each case. Besides, the Potency entry in [17], in assay [9], in [10], in assay [13], in assay [18] and in [15] was “inactive” throughout. Moreover, the Potency in assay [11] was 2.59 µM (active).
